We go through eight molecules from PubChem BioAssay (NCATS).

Unmarked numbers belong to inactive results. Records with an inconclusive call do not appear. The source made the active and inactive calls. Unless noted, the call rests on the fitted dose curve; in most records, active means well fitted curve in either direction with a large enough effect (not every such curve was filed as active); inconclusive means small, poorly fitted or top-dose-only effect, or another doubt; inactive means flat fitted curve, though single readings scatter.

The target of assay [1] is Lysosomal acid glucosylceramidase (Homo sapiens) (UniProt P04062). In words: Glucocerebrosidase-p2 (AID 348; in the data active means potency below about 10 µM; further: potency means the concentration at half of the fitted maximal effect). Conditions: purified GBA, blue fluorogenic substrate, 40 min. The procedure, abridged: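 Compounds titrated from 0.6 nM upwards against 0.2 nM enzyme in pH 5.9 citric acid/KH2PO4, taurocholate, tween-20; blue fluorogenic substrate 80 uM, 40 min room temperature, stopped and read Ex 365/Em 440 for AC50.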
Sequence of Lysosomal acid glucosylceramidase (Homo sapiens) (P04062 whole entry, looked up): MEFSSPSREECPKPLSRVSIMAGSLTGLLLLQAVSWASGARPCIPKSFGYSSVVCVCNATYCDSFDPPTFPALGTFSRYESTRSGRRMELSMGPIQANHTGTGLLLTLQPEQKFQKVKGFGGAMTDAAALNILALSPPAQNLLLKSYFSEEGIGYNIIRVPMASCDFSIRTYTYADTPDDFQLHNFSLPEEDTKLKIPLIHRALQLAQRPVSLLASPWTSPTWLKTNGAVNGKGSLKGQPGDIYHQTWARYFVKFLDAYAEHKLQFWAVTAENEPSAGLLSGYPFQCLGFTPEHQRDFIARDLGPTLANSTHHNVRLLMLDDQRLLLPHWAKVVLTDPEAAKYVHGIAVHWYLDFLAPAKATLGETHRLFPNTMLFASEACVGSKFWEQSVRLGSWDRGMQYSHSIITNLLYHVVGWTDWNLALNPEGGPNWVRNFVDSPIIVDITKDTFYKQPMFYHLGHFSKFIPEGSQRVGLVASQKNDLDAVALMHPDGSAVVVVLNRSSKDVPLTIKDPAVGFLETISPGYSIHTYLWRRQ

The nature of assay [2]: AP1 Signaling Pathway (AID 357). Further: on the % scale 0 is the no-effect control and ±100 the full control effect. Conditions: ME-180 AP-1-bla reporter, EGF-induced, beta-lactamase ratio, 5 h; at 7.69 µM (top of the series) unless noted. The procedure, abridged: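 Read-out was the 460nm/530nm emission ratio (excitation 405nm) after CCF4 loading for 2.5 hours at room temperature. Cells carried an AP-1-driven beta-lactamase reporter, were stimulated with EC50 EGF plus compound for 5 hours, and AC50 values came from titrations.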

For assay [3], the target named is Cytochrome P450 1A2 (Homo sapiens) (UniProt P05177). In words: p450-cyp1a2 (AID 410; calls by dose curve; further: potency means the concentration at half of the fitted maximal effect). Conditions: recombinant CYP1A2, luciferin-ME demethylation, luminescence; series mostly up to 11.4 µM. The procedure, abridged:
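Human CYP1A2 (20nM) demethylated Luciferin-ME at its Km (100uM) in 100mM KPO4. After 10 min compound preincubation, NADPH regeneration ran the reaction 60 min at room temperature. Luciferin was read by luminescence, normalized to 57 uM furafylline.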

A short description of assay [4]: NFAT Signaling Pathway (AID 444).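 Further: carbachol stimulus at about its EC50 of 1 µM final; on the % scale 0 is the no-effect control and ±100 the full control effect.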 To be noted: Jurkat NFAT-bla M1, carbachol, beta-lactamase ratio, 5 h; at 7.69 µM (top of the series) unless noted. Put shortly:
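Jurkat cells carrying an NFAT-driven β-lactamase reporter and co-transfected muscarinic M1 receptor were treated with compound plus carbachol (1 uM final, an EC50 level) for 5 h at 37 °C. CCF4 loading followed for 1 h at RT; 460/530 nm ratio gave %activity.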

The nature of assay [5]: Stat Signaling Pathway (AID 446).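 Further: ME-180 cervical cancer cells given 40 pM IL-6 alongside compound; SIE-controlled beta-lactamase reporter measured as 460/530 nm FRET emission ratio; on the % scale 0 is the no-effect control and ±100 the full control effect.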 To be noted: ME-180 SIE beta-lactamase reporter, IL-6 stimulated, 5 h; at 7.69 µM (top of the series) unless noted. Put shortly:
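Reporter line: ME-180 cervical carcinoma, SIE-beta-lactamase. Treatment: compound with 40 pM IL-6, 5 hrs, 37 C, in low-serum OPTI-MEM with 10 mM HEPES pH 7.3. Detection: 460/530 nm fluorescence.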

In assay [6] the target is Glucocorticoid receptor (Homo sapiens) (UniProt P04150). In words: GR-GFP Redistribution (AID 450;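 active means compounds whose dose series gives a full or clear partial fitted curve of increased nuclear translocation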; further: potency means the concentration at half of the fitted maximal effect). To be noted: U2OS GR-GFP nuclear translocation, laser cytometry, 2 h.
Sequence of Glucocorticoid receptor (Homo sapiens) (P04150 whole entry, looked up): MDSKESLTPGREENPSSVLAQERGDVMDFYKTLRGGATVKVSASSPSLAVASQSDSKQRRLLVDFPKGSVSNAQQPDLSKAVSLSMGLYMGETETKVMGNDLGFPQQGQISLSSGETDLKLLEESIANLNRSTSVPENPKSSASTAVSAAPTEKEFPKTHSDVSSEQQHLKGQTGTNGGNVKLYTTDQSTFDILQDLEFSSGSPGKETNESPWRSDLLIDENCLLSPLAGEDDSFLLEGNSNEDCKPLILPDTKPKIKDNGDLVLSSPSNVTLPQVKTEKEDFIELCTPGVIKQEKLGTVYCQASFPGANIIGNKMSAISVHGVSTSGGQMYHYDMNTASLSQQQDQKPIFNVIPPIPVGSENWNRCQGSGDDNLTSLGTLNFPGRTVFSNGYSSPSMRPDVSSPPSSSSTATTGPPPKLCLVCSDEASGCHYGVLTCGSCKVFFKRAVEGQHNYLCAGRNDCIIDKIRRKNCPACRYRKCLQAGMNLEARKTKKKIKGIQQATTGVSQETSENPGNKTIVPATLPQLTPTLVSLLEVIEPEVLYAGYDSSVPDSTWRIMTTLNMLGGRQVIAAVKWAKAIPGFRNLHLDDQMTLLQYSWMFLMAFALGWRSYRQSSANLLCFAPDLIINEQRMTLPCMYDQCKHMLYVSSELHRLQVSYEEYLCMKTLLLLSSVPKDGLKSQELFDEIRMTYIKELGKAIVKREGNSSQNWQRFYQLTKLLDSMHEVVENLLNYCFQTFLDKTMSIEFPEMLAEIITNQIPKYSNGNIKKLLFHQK
Assay [7] shares this target. In words: GR-EFC Redistribution (AID 451; calls by dose curve; further: potency means the concentration at half of the fitted maximal effect). Conditions: CHO-K1 GR-EFC translocation, beta-gal luminescence, 2 h. Put shortly:
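CHO-K1 cells stably expressing nuclear-localized β-gal enzyme acceptor and GR fused C-terminally to the enzyme donor fragment; ligand-driven nuclear translocation restores β-gal by complementation. Compounds titrated up to 46 uM final, 2 h at 37 °C; luminescence read.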

For assay [8], the target named is Mitogen-activated protein kinase 10 (Mus musculus) (UniProt Q61831). In words: JNK3 AlphaScreen Assay (AID 530).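 Further: kinase came from lysate of stimulated human HepG2 cells; on the % scale 0 is the no-effect control and ±100 the full control effect.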 Conditions: JNK3 lysate, c-Jun phosphorylation; series mostly up to 11.4 µM. Put shortly: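 JNK3 came from HepG2 lysates pre-activated with IL-1beta and TNF-alpha and phosphorylated biotinylated GST-cJun (1-79) at 10 uM ATP, pH 7.6, room temperature. Compounds were titrated. AlphaScreen signal used anti-phospho-cJun (Ser73) antibody.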
(In Alpha technology, singlet oxygen from a donor bead excites a nearby acceptor bead.)

For assay [9], the target named is 3',5'-cyclic-AMP phosphodiesterase 4B (Homo sapiens) (UniProt Q07343). In words: qHTS Assay for Inhibitors of PDE-IV (AID 607; active means well fitted activation curve with a large enough effect in the main read-out, with a control signal flat, not every such curve was filed as active; further: % of control where 0% means no effect). Conditions: HEK293 ACTOne CNG channel cells, membrane potential fluorescence; series mostly up to 22.9 µM. The procedure, abridged: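 Cell-based read-out of cAMP via a modified cyclic nucleotide-gated channel and membrane potential dye (535/590 nm) in HEK293 cells expressing PDE4 endogenously. Compounds tested up to 22.9 uM final; 100 uM RO 20-1724 reference.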
Sequence of 3',5'-cyclic-AMP phosphodiesterase 4B (Homo sapiens) (Q07343 whole entry, looked up): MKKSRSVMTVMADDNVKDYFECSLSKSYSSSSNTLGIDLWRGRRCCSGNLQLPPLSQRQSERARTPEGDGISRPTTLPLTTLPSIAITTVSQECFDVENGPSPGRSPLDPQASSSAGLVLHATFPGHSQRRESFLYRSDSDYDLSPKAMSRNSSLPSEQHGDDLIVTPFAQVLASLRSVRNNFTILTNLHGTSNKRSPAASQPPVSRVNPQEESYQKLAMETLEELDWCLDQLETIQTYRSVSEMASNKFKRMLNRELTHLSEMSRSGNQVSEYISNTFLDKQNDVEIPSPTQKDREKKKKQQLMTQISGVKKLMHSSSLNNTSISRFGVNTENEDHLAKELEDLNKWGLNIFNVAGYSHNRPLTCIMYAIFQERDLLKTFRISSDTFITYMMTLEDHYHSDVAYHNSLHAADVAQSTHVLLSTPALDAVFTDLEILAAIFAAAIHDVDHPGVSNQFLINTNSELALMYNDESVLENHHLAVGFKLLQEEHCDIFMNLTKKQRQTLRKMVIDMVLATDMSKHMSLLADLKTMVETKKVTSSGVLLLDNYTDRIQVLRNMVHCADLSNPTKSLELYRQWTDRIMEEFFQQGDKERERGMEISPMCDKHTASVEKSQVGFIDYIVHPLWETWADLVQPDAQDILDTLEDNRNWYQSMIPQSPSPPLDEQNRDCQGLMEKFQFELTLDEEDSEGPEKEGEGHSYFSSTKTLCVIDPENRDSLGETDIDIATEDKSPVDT
In general terms: In qHTS, concentration-response curves come from the screen itself.

Assay [10] in a line: qHTS Assay for Identification of Small Molecule Agonists for Hypoxia Response Element Signaling Pathway (AID 914; active means well fitted activation curve with a large enough effect in the signal ratio, with a control signal flat, not every such curve was filed as active; the % refers to the signal ratio; further: % of control where 0% means no effect). To be noted: ME-180 (cervical carcinoma) HRE-bla reporter, beta-lactamase ratio, CoCl2, 17 h; activation: active compounds read high. Put shortly: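 Cells were plated overnight, pin-dosed with compound in a titration series, co-stimulated with EC50 CoCl2 and incubated 17 hours at 37 degrees Celsius. CCF4 substrate was then loaded, and AC50 values came from the 460nm/530nm ratio.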

The target of assay [11] is Cytochrome P450 3A4 (Homo sapiens) (UniProt P08684). In words: qHTS Assay for Inhibitors and Substrates of Cytochrome P450 3A4 (AID 884; active means well fitted curve in the direction sought with a large enough effect; an effect the other way counts as inactive or inconclusive; further: potency means the concentration at half of the fitted maximal effect; nearly all actives have a fitted effect of over 50% in size). Conditions: recombinant CYP3A4, Luciferin-PPXE luminescence; series mostly up to 57.1 µM. Put shortly:
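20 nM human CYP3A4 with 25 uM Luciferin-PPXE (at KM) in 200 mM KPO4, preincubated 10 min with compound; NADPH regeneration started a 60 min RT reaction. Luciferin detected by luminescence, normalized to 57 uM ketoconazole as full inhibition.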

Assay [12] has the same target. As to the kind of experiment: qHTS Assay for Activators of Cytochrome P450 3A4 (AID 885; active means well fitted curve in the direction sought with a large enough effect; an effect the other way counts as inactive or inconclusive; further: nearly all actives have a fitted effect of over 65% in size). To be noted: recombinant CYP3A4, Luciferin-PPXE luminescence, 60 min; series mostly up to 11.4 µM. The procedure, abridged: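 Signal was normalized against complete inhibition by 57 uM ketoconazole. The reaction used 20nM CYP3A4 with 25uM Luciferin-PPXE, 10-min compound preincubation and a 60-min NADPH-supported step at RT.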

The target of assay [13] is Cytochrome P450 2D6 (Homo sapiens) (UniProt P10635). In words: qHTS Assay for Inhibitors and Substrates of Cytochrome P450 2D6 (AID 891; active means well fitted curve in the direction sought with a large enough effect; an effect the other way counts as inactive or inconclusive;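 further: luciferin methyl ether substrate demethylated by CYP2D6 with NADPH regeneration; on the % scale 0 is the no-effect control and ±100 the full control effect; nearly all actives have a fitted effect of over 60% in size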). Conditions: recombinant CYP2D6, luciferin-ME EGE luminescence; series mostly up to 11.4 µM. Put shortly:
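Human CYP2D6 (5 nM) with 30 uM Luciferin-ME EGE (at Km) in 100 mM KPO4, compound preincubated 10 min, then NADPH regeneration system for 60 min at room temperature. Luciferin read by luminescence; normalized to 1.43 uM quinidine.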

The target in assay [14] is Cytochrome P450 2C19 (Homo sapiens) (UniProt P33261). As to the kind of experiment: qHTS Assay for Inhibitors and Substrates of Cytochrome P450 2C19 (AID 899; active means well fitted curve in the direction sought with a large enough effect; an effect the other way counts as inactive or inconclusive; further: on the % scale 0 is the no-effect control and ±100 the full control effect; nearly all actives have a fitted effect of over 60% in size). Conditions: recombinant CYP2C19, luciferin-H EGE luminescence; series mostly up to 11.4 µM. The procedure, abridged: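 Human CYP2C19 (5nM) with Luciferin-H EGE at 10uM (its KM) in 50mM KPO4 was preincubated with compound for 10 min at 37C. NADPH regeneration started a 60 min 37C reaction. Luciferin was read by luminescence, normalized to 57uM ketoconazole.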
Sequence of Cytochrome P450 2C19 (Homo sapiens) (P33261 whole entry, looked up): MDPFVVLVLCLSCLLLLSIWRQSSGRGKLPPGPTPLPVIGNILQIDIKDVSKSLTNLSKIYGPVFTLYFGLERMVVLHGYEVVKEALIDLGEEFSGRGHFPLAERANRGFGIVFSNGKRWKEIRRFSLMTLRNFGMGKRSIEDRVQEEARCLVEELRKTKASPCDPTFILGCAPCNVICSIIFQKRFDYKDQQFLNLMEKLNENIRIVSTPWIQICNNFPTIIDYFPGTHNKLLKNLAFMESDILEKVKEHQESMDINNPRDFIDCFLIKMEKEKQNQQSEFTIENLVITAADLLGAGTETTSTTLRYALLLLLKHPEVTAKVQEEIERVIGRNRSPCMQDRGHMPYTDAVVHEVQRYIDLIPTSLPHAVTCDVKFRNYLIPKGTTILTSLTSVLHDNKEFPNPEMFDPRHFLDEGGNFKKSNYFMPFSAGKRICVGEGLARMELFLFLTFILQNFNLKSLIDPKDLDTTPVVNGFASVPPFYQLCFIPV

Sequence of Cytochrome P450 3A4 (Homo sapiens) (P08684 whole entry, looked up): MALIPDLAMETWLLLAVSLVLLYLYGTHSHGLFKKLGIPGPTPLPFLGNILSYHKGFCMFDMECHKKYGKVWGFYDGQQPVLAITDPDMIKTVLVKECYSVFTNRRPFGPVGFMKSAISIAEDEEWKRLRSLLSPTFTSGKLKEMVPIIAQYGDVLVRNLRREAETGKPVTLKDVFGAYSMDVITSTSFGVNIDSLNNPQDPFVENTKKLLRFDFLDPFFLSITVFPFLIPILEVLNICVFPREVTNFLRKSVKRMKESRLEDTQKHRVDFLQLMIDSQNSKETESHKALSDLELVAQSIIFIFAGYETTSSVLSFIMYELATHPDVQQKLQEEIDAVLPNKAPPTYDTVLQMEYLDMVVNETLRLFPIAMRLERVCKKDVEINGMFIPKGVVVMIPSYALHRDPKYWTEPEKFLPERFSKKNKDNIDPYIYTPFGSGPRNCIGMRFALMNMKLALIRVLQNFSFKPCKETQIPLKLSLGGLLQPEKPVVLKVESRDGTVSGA
Sequence of Cytochrome P450 1A2 (Homo sapiens) (P05177 whole entry, looked up): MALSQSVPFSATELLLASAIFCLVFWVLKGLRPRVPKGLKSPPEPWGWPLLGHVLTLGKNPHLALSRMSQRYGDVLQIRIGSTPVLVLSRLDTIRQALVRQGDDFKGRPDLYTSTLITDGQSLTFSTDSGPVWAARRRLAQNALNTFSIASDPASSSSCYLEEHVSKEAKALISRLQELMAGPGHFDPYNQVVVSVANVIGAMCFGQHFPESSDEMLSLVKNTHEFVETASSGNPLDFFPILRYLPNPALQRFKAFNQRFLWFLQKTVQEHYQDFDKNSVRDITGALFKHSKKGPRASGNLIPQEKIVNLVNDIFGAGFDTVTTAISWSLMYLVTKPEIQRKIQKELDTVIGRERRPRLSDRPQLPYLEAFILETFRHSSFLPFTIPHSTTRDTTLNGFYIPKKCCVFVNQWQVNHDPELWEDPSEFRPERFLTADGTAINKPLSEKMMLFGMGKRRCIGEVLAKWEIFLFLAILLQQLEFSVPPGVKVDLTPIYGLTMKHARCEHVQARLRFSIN
Sequence of Cytochrome P450 2D6 (Homo sapiens) (P10635 whole entry, looked up): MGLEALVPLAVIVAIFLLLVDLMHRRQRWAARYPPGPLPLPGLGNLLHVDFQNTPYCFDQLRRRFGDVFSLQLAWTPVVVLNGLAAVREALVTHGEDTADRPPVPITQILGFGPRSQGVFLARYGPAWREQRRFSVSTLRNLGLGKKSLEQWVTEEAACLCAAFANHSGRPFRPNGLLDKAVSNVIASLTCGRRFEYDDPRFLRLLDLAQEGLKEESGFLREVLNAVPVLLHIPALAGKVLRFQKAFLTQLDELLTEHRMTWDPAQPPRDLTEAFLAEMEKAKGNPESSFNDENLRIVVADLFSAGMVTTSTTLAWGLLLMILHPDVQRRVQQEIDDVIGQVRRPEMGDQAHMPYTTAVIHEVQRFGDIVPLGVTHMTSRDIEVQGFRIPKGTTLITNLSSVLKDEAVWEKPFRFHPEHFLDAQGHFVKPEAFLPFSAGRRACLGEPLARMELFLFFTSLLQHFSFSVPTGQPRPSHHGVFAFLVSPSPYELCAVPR

Consider `Cc1c(C(=O)O)nc(/C=C\C(=O)O)[nH]c1=O`, for which the values for the Potency in assay [1], in [6] and in assay [7] were greater than 11.4 µM, greater than 46 µM and greater than 9.22 µM, respectively. Besides, the activity change, negative = inhibition in assay [2] was 11.1%; in [4] it was 3.17%. For the same molecule, the Potency result in assay [3], in [8] and in assay [9] was “inactive” throughout. Moreover, the activity, negative = inhibition in [5] is 21.1%. Moreover, the activation in [10] is 12.3%.
Consider `O=C(O)/C=C\C(=O)Nc1ccc2c(c1)C(=O)c1cc(F)ccc1-2`, for which the Potency in assay [1] was greater than 11.4 µM; in [3] it was 0.794 µM (active); in [6] it was greater than 46 µM; in [7], greater than 9.22 µM; in assay [11] it was 3.16 µM (active). In addition, the results for the activity change, negative = inhibition in assay [2] and in assay [4] were -12.9% and 9.23%, respectively. The activity, negative = inhibition in [5] was 0.748%. Also, the Potency entry in assay [8] and in assay [12] was “inactive” throughout.
Turning to `O=C(Cn1ccc(=O)[nH]c1=O)Nc1ccc(C(=O)O)c(O)c1`, the Potency in [1] is greater than 11.4 µM; in [6], greater than 46 µM; in assay [7] it was greater than 9.22 µM. The activity change, negative = inhibition was 13.2% in assay [2], -16.5% [at 2.29 µM] in assay [3] and 18.3% in assay [4]. In addition, the activity, negative = inhibition in [5] is 2.74%. For the same molecule, the Potency result in assay [8] and in assay [9] was “inactive” throughout. In addition, in assay [10], the activation was 6.06%.
Consider `CN(CCO)Cc1ncccc1O`, for which the Potency in assay [1] is greater than 11.4 µM; in assay [6], greater than 46 µM; in assay [7], greater than 9.22 µM. The activity change, negative = inhibition in assay [2] is -2.61%; in assay [3], -10% [at 2.29 µM]; in [4] it was 14.9%. In addition, the activity, negative = inhibition in assay [5] is 12.9%. Besides, in [9], the Potency result was “inactive”.
Regarding `NC1=C(O)C(=O)[C@H](c2c[nH]c3ccc(OCc4ccccc4)cc23)O1`, the Potency in [1] is greater than 11.4 µM; in [3], 3.98 µM (active); in assay [6], greater than 46 µM; in assay [7], greater than 9.22 µM. In addition, the activity change, negative = inhibition in assay [2] is -18.8%; in [4], 7.15%. For the same molecule, the activity, negative = inhibition in assay [5] was -6.03%. In addition, the Potency entry in [8] and in assay [12] was “inactive” throughout.
For `Cc1c(Cl)c(S(N)(=O)=O)cc(S(N)(=O)=O)c1NC(=O)c1ccc(Cl)cc1`, the results for the Potency in [1], in [6] and in [7] were greater than 11.4 µM, greater than 46 µM and greater than 9.22 µM, respectively. Also, the activity change, negative = inhibition in assay [2] is -4.6%; in assay [4] it was 5.51%. Also, the Potency entry in assay [3], in assay [8], in [13] and in assay [14] was “inactive” in each case. The activity, negative = inhibition in [5] is 5.58%.
In the case of `O=C1C[C@H]2C(=O)[C@@H]1[C@@H](C(=O)O)[C@H]2C(=O)O`, the Potency in [1] was greater than 11.4 µM; in assay [6] it was greater than 46 µM; in assay [7], greater than 9.22 µM. For the same molecule, the values for the activity change, negative = inhibition in [2] and in [4] were 5.27% and 7.84%, respectively. In addition, the Potency entry in assay [3] and in assay [9] was “inactive” each time. Also, in [5], the activity, negative = inhibition was -5.86%.
`CN(CC(=O)O)Cc1c[nH]c2ccccc12`: the Potency was greater than 11.4 µM in assay [1], greater than 46 µM in assay [6] and greater than 9.22 µM in assay [7]. The activity change, negative = inhibition in assay [2] is -2.9%; in assay [4], -8.48%. For the same molecule, the Potency result in assay [3] and in assay [9] was “inactive” each time. Also, the activity, negative = inhibition in assay [5] was -5.98%.
